Test results reported in PubChem BioAssay (EPA / NIEHS).
“And” between values parts separate entries of the source, which are not always exact repeats. Equal values may be shown once. Results filed as inconclusive are left out. The source holds several records for some structures; these can differ, active in one and inactive in another. The source made the active and inactive calls. Rule for the calls, unless noted: active = hit-call score of the fitted dose curve at least 0.9, where 1 is the maximum; inactive = score below 0.9.

How the values were obtained:
[1] = target: Nucleoli Translocation, AR (gene 367) (UniProt P10275); assay: UPITT_HCI_U2OS_AR_TIF2_Nucleoli_Antagonist: University of Pittsburgh U2OS Androgen Receptor-Transcriptional Intermediary Factor 2 (AR-TIF2) Antagonism High Content Imaging Assay for Nucleoli Translocation (AID 2283997; active = hit-call score of the fitted dose curve at least 0.9, where 1 is the maximum)
Procedure, shortened: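 U2OS cells expressing RFP-tagged human AR and GFP-tagged TIF2 were imaged by high-content fluorescence microscopy for red AR signal in the nucleolar region. Compounds were screened at 20 uM final (0.2% DMSO), with activity fitted relative to DHT as baseline.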

[2] = target: Nucleoli Translocation, AR (gene 367) (UniProt P10275); assay: UPITT_HCI_U2OS_AR_TIF2_Nucleoli_Agonist: University of Pittsburgh U2OS Androgen Receptor-Transcriptional Intermediary Factor 2 (AR-TIF2) Agonism High Content Imaging Assay for Nucleoli Translocation (AID 2283998; active = hit-call score of the fitted dose curve at least 0.9, where 1 is the maximum)
Procedure, shortened: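 Readout is red (AR-RFP) fluorescence localized to nucleoli, measured by high-content imaging and analysed for increase relative to DMSO. Compound series spanned 0.195 to 50 uM final in 0.5% DMSO.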

[3] = target: Ratio of Nucleoli Translocation and Cytoplasm, AR (gene 367) (UniProt P10275); assay: UPITT_HCI_U2OS_AR_TIF2_Nucleoli_Cytoplasm_Ratio_Antagonist: University of Pittsburgh U2OS Androgen Receptor-Transcriptional Intermediary Factor 2 (AR-TIF2) Antagonism High Content Imaging Assay for Ratio of Nucleoli Translocation and Cytoplasm (AID 2283999; active = hit-call score of the fitted dose curve at least 0.9, where 1 is the maximum;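 note: antagonists lower the DHT-driven ratio of nucleolar to cytoplasmic red signal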)
Procedure, shortened: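 U2OS cells co-expressing RFP-tagged human AR and GFP-tagged TIF2, antagonist mode with DHT as baseline. Nucleolar-to-cytoplasmic red fluorescence ratio imaged by high-content microscopy; final compound 20 uM (0.2% DMSO) primary, 0.195–50 uM (0.5% DMSO) concentration-response.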

[4] = target: Ratio of Nucleoli Translocation and Cytoplasm, AR (gene 367) (UniProt P10275); assay: UPITT_HCI_U2OS_AR_TIF2_Nucleoli_Cytoplasm_Ratio_Agonist: University of Pittsburgh U2OS Androgen Receptor-Transcriptional Intermediary Factor 2 (AR-TIF2) Agonism High Content Imaging Assay for Ratio of Nucleoli Translocation and Cytoplasm (AID 2284000; active = hit-call score of the fitted dose curve at least 0.9, where 1 is the maximum;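 note: hits raise the red nucleolar to cytoplasm ratio above vehicle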)
Procedure, shortened: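 U2OS cells expressing RFP-tagged human AR and GFP-tagged TIF2 were imaged by high-content fluorescence microscopy. The endpoint is the ratio of nucleolar to cytoplasmic red fluorescence, fitted for gain of signal relative to DMSO. Concentration-response spanned 0.195 to 50 uM final (0.5% DMSO).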

[5] = CCTE_Shafer_MEA_acute_firing_rate_mean: CCTE's Neural Acute Assay for Mean Firing Rate, Shafer Lab (AID 2284009);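 note: analyzed for loss of signal so actives lower firing rate relative to DMSO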
Procedure, shortened: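 Read-out: well-mean spike rate (spikes/recording length/electrodes), % change from 40 min pre-dose baseline to 40 min with compound. Rat cortical cultures, DIV 13 or 15, 37 C; 0.03-40 uM; DMSO as negative control.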

[6] = CCTE_Harrill_HTTr_Viability_MCF7: CCTE's 6-hour Cell Viability Assessment for the High-Throughput Transcriptomics (HTTr) Platform, in MCF-7 cells cultured in DMEM + 10% fetal bovine serum, Harrill Lab (AID 2284010)
Procedure, shortened: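 MCF-7 cells in DMEM + 10% FBS, 384-well, exposed 6 h to an eight-point dilution series. Membrane integrity scored by high-content imaging of propidium iodide exclusion; bidirectional fit versus DMSO.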

[7] = CCTE_Harrill_HTTr_Apoptosis_MCF7: CCTE's 6-hour Apoptosis Assessment for the High-Throughput Transcriptomics (HTTr) Platform, in MCF-7 cells cultured in DMEM + 10% fetal bovine serum, Harrill Lab (AID 2284011)
Procedure, shortened: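 MCF-7 (DMEM + 10% FBS), 384-well; 8-pt dilution series, 6 h chemical exposure; caspase-3/7 activation via CellEvent Caspase 3/7 Green, HCI; bidirectional fit vs DMSO.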

[8] = CCTE_Harrill_HTTr_CellCount_MCF7: CCTE's Cell Proliferation Assessment for the High-Throughput Transcriptomics (HTTr) Platform, Harrill Lab (AID 2284012; active = hit-call score of the fitted dose curve at least 0.9, where 1 is the maximum;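 note: cells exposed to compound for six hours; intended direction is loss of nuclei count meaning fewer cells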)
Procedure, shortened: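 MCF7 cells exposed 6 hours to an eight-point dilution series; Hoechst-stained nuclei counted by high-content imaging. Bidirectional curve fitting against DMSO baseline.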

[9] = CCTE_Shafer_MEA_acute_burst_number: CCTE's Neural Acute Assay for Single-Electrode Bursts, Shafer Lab (AID 2284013)
Procedure, shortened: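 Rat cortical cultures, DIV 13/15; 40 min baseline, then 40 min with compound 0.03-40 uM, 37 C. Spikes: 300-5000 Hz band-pass, threshold 8x rms noise. Readout = % change in single-electrode bursts vs baseline, loss-of-signal fit.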

[10] = CCTE_Shafer_MEA_acute_burst_duration_mean: CCTE's Neural Acute Assay for Mean Burst Duration, Shafer Lab (AID 2284014);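 note: hits are decreases in mean burst duration relative to DMSO controls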
Procedure, shortened: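 Primary rat cortical neurons on 16-electrode MEA wells, treated on DIV 13 or 15 with compound (0.03-40 uM; ≥3 wells each). 40-min baseline and 40-min exposure recordings at 37 C; percent change in mean burst duration per well versus DMSO.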

[11] = CCTE_Shafer_MEA_acute_per_burst_spike_number_mean: CCTE's Neural Acute Assay for Average Number of Spikes Per Burst, Shafer Lab (AID 2284015);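 note: hits are decreases in mean spikes per burst versus baseline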
Procedure, shortened: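 Primary rat cortical neurons on 48-well MEA plates, treated on DIV 13 or 15 at 0.03-40 uM. Spontaneous activity recorded 40 min before and 40 min after compound at 37 C; percent change in mean spikes per single-electrode burst per well, fitted in the loss direction versus DMSO.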

[12] = CCTE_Shafer_MEA_acute_interburst_interval_mean: CCTE's Neural Acute Assay for Mean Interburst Interval, Shafer Lab (AID 2284016);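 note: percent change of mean interburst interval versus each well's own pre-dose baseline; curves fitted for decrease in interburst interval relative to DMSO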
Procedure, shortened: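 Primary rat cortical neurons on 16-electrode MEA wells were recorded 40 min at baseline on DIV 13 or 15, then 40 min after compound (0.03-40 uM), at 37 C. Value is percent change in mean interburst interval per well, DMSO as negative control.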

[13] = CCTE_Simmons_MITO_basal_resp_rate: CCTE's HepG2 Seahorse XF Respirometric Screening Assay at Basal Respiratory State, Simmons Lab (AID 2284001); settings: actives raise or lower the signal
Procedure, shortened: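 HepG2 cells were given test chemicals at 7 concentrations, 125 nM to 100 uM final, and oxygen consumption rate was read every 6 min (3 min mix, 3 min measure) over 72 min. Basal-phase OCR was fitted bidirectionally against DMSO.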

[14] = CCTE_Simmons_MITO_inhib_resp_rate: CCTE's HepG2 Seahorse XF Respirometric Screening Assay at Inhibited Respiratory State [full ETC block], Simmons Lab (AID 2284006); settings: actives raise or lower the signal
Procedure, shortened: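 HepG2 oxygen consumption was measured by Seahorse XF after compound, FCCP, then rotenone/antimycin A injections. Seven concentrations from 125 nM to 100 uM (final) were tested, with 6-min kinetic reads over 72 minutes. Inhibited-state OCR was fitted bidirectionally against DMSO.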

[15] = CCTE_Simmons_MITO_viability: CellTiter-Glo Viability Assessment for CCTE's HepG2 Seahorse XF Respirometric Screening Assay [post-hoc], Simmons Lab (AID 2284007; active = hit-call score of the fitted dose curve at least 0.9, where 1 is the maximum;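 for AC50: cells exposed to chemical for 90 min before the ATP read; actives lower ATP signal relative to DMSO baseline meaning reduced viability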)
Procedure, shortened: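 HepG2 cells exposed 90 min to 7 concentrations from 125 nM to 100 uM final, then ATP measured by luciferase luminescence. Three biological replicates per concentration; DMSO vehicle; dichlone control at 10 nM–100 uM.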

DIO1 (gene 1733) = assay: CCTE_GLTED_hDIO1: CCTE's human Deiodinase 1 (DIO1) Inhibition Assay, Great Lakes Toxicology and Ecology Division (GLTED) Lab (AID 2283987; active = hit-call score of the fitted dose curve at least 0.9, where 1 is the maximum;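 note: isolated human DIO1 enzyme in a cell-free setup rather than cells; enzyme activity read as free iodide liberated from substrate via Sandell-Kolthoff colorimetry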)
Procedure, shortened: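 Inhibition of human deiodinase 1 is scored as reduced iodide liberation after a 3 h enzyme–chemical incubation, detected colorimetrically by the Sandell-Kolthoff reaction against DMSO controls.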

[16] = CCTE_Harrill_HTTr_Apoptosis_DMEM_24hr: (Pilot) CCTE's 24-hour Apoptosis Assessment for the High-Throughput Transcriptomics (HTTr) Platform, in MCF-7 cells cultured in DMEM + 10% fetal bovine serum, Harrill Lab (AID 2283983)
Procedure, shortened: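 MCF-7 cells in DMEM + 10% FBS, eight-point dilution series, 24 h exposure. Caspase-3/7 activation imaged by high-content imaging with CellEvent Caspase 3/7 Green. Bidirectional curve fitting against DMSO baseline.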

[17] = CCTE_Harrill_HTTr_Apoptosis_PRF_DMEM_6hr: (Pilot) CCTE's 6-hour Apoptosis Assessment for the High-Throughput Transcriptomics (HTTr) Platform, in MCF-7 cells cultured phenol red-free DMEM + 10% charcoal-stripped fetal bovine serum, Harrill Lab (AID 2283984)
Procedure, shortened: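 MCF-7 cells in phenol red-free DMEM + 10% charcoal-stripped FBS, eight-point dilution series, 6 h exposure. Caspase-3/7 activation imaged by high-content imaging with CellEvent Caspase 3/7 Green; bidirectional fit versus DMSO baseline.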

[18] = CCTE_Harrill_HTTr_Apoptosis_PRF_DMEM_12hr: (Pilot) CCTE's 12-hour Apoptosis Assessment for the High-Throughput Transcriptomics (HTTr) Platform, in MCF-7 cells cultured in phenol red-free DMEM + 10% charcoal-stripped fetal bovine serum, Harrill Lab (AID 2283985)
Procedure, shortened: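 MCF-7 cells in phenol red-free DMEM with 10% charcoal-stripped FBS, eight-point dilution series, 12 h exposure. Caspase-3/7 activation imaged by high content imaging with CellEvent Green reagent; bidirectional fit vs DMSO.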

[19] = CCTE_Harrill_HTTr_Apoptosis_PRF_DMEM_24hr: (Pilot) CCTE's 24-hour Apoptosis Assessment for the High-Throughput Transcriptomics (HTTr) Platform, in MCF-7 cells cultured in phenol red-free DMEM + 10% charcoal-stripped fetal bovine serum, Harrill Lab (AID 2283986)
Procedure, shortened: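 MCF-7 cells in phenol red-free DMEM with 10% charcoal-stripped FBS, exposed 24 h across an eight-point dilution series. Caspase-3/7 activation imaged with CellEvent Green by high content imaging; bidirectional fitting against DMSO.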

Measured: AC50

Chain of Nucleoli Translocation, AR (gene 367) (P10275 whole entry, looked up): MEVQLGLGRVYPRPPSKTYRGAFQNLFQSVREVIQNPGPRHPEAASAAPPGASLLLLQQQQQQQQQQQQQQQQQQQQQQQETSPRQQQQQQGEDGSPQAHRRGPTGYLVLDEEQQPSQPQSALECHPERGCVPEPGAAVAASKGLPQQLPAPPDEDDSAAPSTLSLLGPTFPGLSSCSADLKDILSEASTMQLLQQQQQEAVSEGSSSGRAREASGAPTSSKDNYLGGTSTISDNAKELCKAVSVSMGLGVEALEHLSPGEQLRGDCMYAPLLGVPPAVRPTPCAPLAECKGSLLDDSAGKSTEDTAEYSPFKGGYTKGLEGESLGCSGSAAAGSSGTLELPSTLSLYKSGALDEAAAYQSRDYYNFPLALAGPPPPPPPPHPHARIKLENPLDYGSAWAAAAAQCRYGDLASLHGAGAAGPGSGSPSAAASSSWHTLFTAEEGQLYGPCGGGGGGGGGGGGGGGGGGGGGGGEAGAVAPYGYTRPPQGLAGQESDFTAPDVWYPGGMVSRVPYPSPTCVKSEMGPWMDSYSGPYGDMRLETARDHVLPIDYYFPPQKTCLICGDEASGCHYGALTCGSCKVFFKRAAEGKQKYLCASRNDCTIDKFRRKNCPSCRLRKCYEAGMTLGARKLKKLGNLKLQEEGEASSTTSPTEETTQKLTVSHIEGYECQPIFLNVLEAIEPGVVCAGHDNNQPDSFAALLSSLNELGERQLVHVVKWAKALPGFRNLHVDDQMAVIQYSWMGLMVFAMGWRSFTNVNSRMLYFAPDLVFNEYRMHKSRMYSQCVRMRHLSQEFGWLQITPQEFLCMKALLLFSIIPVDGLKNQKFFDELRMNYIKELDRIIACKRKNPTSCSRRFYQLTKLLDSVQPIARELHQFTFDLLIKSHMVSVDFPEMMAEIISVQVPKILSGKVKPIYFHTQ
Chain of Ratio of Nucleoli Translocation and Cytoplasm, AR (gene 367) (P10275 whole entry, looked up): as above

C[N+]1(C)CCCCC1
not listed: [13] | [14] | [15] | DIO1 (gene 1733) | [16] | [17] | [18] | [19]
inactive: all other assays above

N#CSCSC#N
active: [1] 16.5 µM | [3] 12.7 µM | [13] 32.6 µM | [15] 67.6 µM | [8] 92.6 µM | [12] 30.5 µM
inactive: [2] | [14] | [5] | [6] | [7] | [9] | [10] | [11]

CCCOc1nn(C(=O)NS(=O)(=O)c2ccccc2C(=O)OC)c(=O)n1C
inactive: [1] | [2] | [3] | [4] | [6] | [7] | [8]

CC[C@H](C)[C@H]1O[C@]2(C=C[C@@H]1C)C[C@@H]1C[C@@H](C/C=C(\C)[C@@H](O[C@H]3C[C@H](OC)[C@@H](O[C@H]4C[C@H](OC)[C@@H](NC)[C@H](C)O4)[C@H](C)O3)[C@@H](C)/C=C/C=C3\CO[C@@H]4[C@H](O)C(C)=C[C@@H](C(=O)O1)[C@]34O)O2
inactive: [7]
active: DIO1 (gene 1733) 26 µM | [13] 25.7 µM | [14] 84.7 µM | [15] 86.9 µM | [5] 4.94 nM and 26.8 nM | [6] 50 µM | [8] 50 µM | [9] 7.43 nM and 28.2 nM | [10] 38.2 µM and 1.5 µM | [11] 26.5 nM and 1.5 µM | [12] 26.1 nM and 2.28 µM

O=[N+]([O-])c1cc(C(F)(F)F)c(Cl)c([N+](=O)[O-])c1Nc1ncc(C(F)(F)F)cc1Cl
active: DIO1 (gene 1733) 19.4 µM | [13] 14.2 µM | [5] 0.35 µM | [6] 21.5 µM | [9] 322 nM | [10] 1.59 µM | [11] 0.468 µM | [12] 1.14 µM
inactive: [14] | [15] | [7] | [8]

CCCSP(=O)(OCC)SCCC
inactive: [1] | [2] | [3] | [4] | [14] | [15] | [6] | [7] | [8]
active: [13] 32.8 µM

CC(C)N(C(=O)SCC(Cl)=C(Cl)Cl)C(C)C
active: [5] 8.79 µM and 5.81 µM | [11] 20 µM and 8.68 µM | [12] 11.9 µM
inactive: [13] | [14] | [15] | [6] | [7] | [9] | [10] | [12]

C=C(C)[C@H]1Cc2c(ccc3c2O[C@@H]2COc4cc(OC)c(OC)cc4[C@@H]2C3=O)O1
active: [1] 50 µM | [13] 0.108 µM | [14] 0.0842 µM | [15] 13.3 µM | [5] 2.85 µM
not listed: DIO1 (gene 1733)
inactive: all other assays above

CC(COc1ccc(Oc2ccccc2)cc1)Oc1ccccn1 (stereo not given)
inactive: [1] | [3] | [13] | [14] | [6] | [7] | [8] | [9] | [12]
active: [5] 20 µM | [10] 20 µM | [11] 10.2 µM

COP(=O)(OC)OC(Br)C(Cl)(Cl)Br (stereo not given)
inactive: [3] | [13] | [14] | [6] | [7] | [8]
active: [1] 13.6 µM | [2] 79 µM | [4] 77.9 µM | [15] 50 µM

CC(C)=CC1C(C(=O)OCN2C(=O)C3=C(CCCC3)C2=O)C1(C)C (stereo not given)
active: [13] 42.5 µM
not listed: [4] | DIO1 (gene 1733) | [16] | [17] | [18] | [19]
inactive: all other assays above

CCC(=O)Nc1ccc(Cl)c(Cl)c1
inactive: [3] | [4] | [14] | [15] | [6] | [7]
active: [1] 14.3 µM | [13] 41.1 µM

CSC1=N[C@@](C)(c2ccccc2)C(=O)N1Nc1ccccc1
inactive: [14] | [15] | [5] | [6] | [7] | [9] | [10] | [11] | [12]
active: [13] 50 µM | [5] 5.76 µM | [10] 32 µM | [11] 27.1 µM

CNC(=O)ON=C(SC)C(=O)N(C)C
inactive: [1] | [2] | [3] | [5] | [6] | [7] | [8] | [9] | [10] | [11] | [12]

CCOC(=O)COc1cc(-c2nn(C)c(OC(F)F)c2Cl)c(F)cc1Cl
inactive: [1] | [2] | [4] | [6] | [7]
